This note sets out measurements from PubChem BioAssay (Tox21).

Molecules are shown by their SMILES. “And” between values parts separate entries of the source, which are not always exact repeats. Identical values can stand only once. Unmarked numbers belong to inactive results. The source made the active and inactive calls. Unless noted, calls follow the shape of the dose curve; as a rule, active = well fitted curve in the direction sought with a large enough effect in the repeat runs; inconclusive = weak or mixed curves; inactive = no such curve, though single readings can be large; an effect the other way counts as inactive or inconclusive.

Experiment [1] can be described thus: qHTS assay to identify small molecule antagonists of the thyroid receptor (TR) signaling pathway (AID 743065). Also: nearly all actives have a fitted effect of over 55% in size. Also: potency is read from the fitted curve at half-maximal effect. In short, it runs like this: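 GH3.TRE-Luc rat pituitary cells carrying two TR response elements driving luciferase were plated for 4 h, given compound plus 1 nM T3 (final), and incubated 23.5 h at 37 C. ONE-Glo luminescence measured reporter inhibition; CellTiter-Fluor fluorescence tracked cytotoxicity.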

For experiment [2], the system named is thyroid hormone receptor (rat, GH3 cells). The experiment is described as follows: qHTS assay to identify small molecule agonists of the thyroid receptor (TR) signaling pathway (AID 743066; calls by dose curve).
For experiment [3], the target named is Estrogen receptor (Homo sapiens) (UniProt P03372). The experiment is described as follows: qHTS assay to identify small molecule antagonists of the estrogen receptor alpha (ER-alpha) signaling pathway (AID 743069; active = well fitted curve in the direction sought with a large enough effect in the signal ratio in the repeat runs, not every such curve was filed as active; inconclusive = weak or mixed curves, or effect the other way; inactive = no such curve, though single readings can be large or run the other way; the % refers to the signal ratio; also: potency is read from the fitted curve at half-maximal effect). In short, it runs like this: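 Estradiol-stimulated ER-alpha-UAS-bla HEK293 cells, 18 hr compound exposure at 37C. LiveBLAzer B/G substrate, 2 hr RT, fluorescence read.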
Estrogen receptor (Homo sapiens), sequence (P03372 whole entry, looked up): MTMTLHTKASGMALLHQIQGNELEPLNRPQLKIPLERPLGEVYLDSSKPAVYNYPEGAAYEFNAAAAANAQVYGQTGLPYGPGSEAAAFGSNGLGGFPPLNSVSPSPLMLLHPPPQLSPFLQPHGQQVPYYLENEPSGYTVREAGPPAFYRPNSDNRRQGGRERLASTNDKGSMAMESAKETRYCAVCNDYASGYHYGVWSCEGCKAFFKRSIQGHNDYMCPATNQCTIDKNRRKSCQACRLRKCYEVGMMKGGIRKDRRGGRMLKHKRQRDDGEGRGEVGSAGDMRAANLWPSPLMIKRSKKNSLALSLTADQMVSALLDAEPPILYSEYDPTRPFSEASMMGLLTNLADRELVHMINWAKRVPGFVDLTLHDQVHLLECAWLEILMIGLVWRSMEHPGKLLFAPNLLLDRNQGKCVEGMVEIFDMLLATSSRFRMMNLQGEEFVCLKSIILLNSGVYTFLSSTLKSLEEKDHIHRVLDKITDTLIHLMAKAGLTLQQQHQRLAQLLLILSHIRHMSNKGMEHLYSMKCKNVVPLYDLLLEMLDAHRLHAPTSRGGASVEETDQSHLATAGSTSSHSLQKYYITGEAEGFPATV

Experiment [4] can be described thus: qHTS assay to identify small molecule antagonists of the estrogen receptor alpha (ER-alpha) signaling pathway - cell viability counter screen (AID 743074; calls by dose curve;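 also: HEK293 cells carrying ER-alpha-UAS-bla reporter stimulated with 17beta-estradiol; nearly all actives have a fitted effect of over 45% in size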; also: potency is read from the fitted curve at half-maximal effect). (In general: qHTS replaces the single test concentration by a dilution series.)
The target in experiment [5] is Estrogen receptor (Homo sapiens) (UniProt P03372). The experiment is described as follows: qHTS assay to identify small molecule agonists of the estrogen receptor alpha (ER-alpha) signaling pathway (AID 743075; calls by dose curve;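 also: HEK293 GripTite cells with ER-alpha and UAS-driven beta-lactamase reporter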; also: potency is read from the fitted curve at half-maximal effect).
For experiment [6] the target is unchanged. The experiment is described as follows: qHTS assay to identify small molecule agonists of the estrogen receptor alpha (ER-alpha) signaling pathway using the BG1 cell line (AID 743079). Also: nearly all actives have a fitted effect of over 20% in size. Also: potency is read from the fitted curve at half-maximal effect. The settings on record: BG1Luc4E2 cells, ERE-luciferase agonist, 22 h; activation: at 70.3 µM (top of the series).
The nature of experiment [7]: qHTS assay to identify small molecule antagonists of the estrogen receptor alpha (ER-alpha) signaling pathway using the BG1 cell line (AID 743080; calls by dose curve;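 also: BG1 cells stimulated with 17beta-estradiol alongside compound; nearly all actives have a fitted effect of over 25% in size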; also: potency is read from the fitted curve at half-maximal effect). In short, it runs like this:
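Quantitative HTS on the Tox21 10K library: BG1 cells with endogenous ER-alpha and ERE-luciferase reporter, 17beta-estradiol stimulation, 21.5 h compound exposure, luminescence endpoint with parallel fluorescence cytotoxicity counter-read.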

The nature of experiment [8]: qHTS assay to identify small molecule antagonists of the estrogen receptor alpha (ER-alpha) signaling pathway using the BG1 cell line - cell viability counter screen (AID 743081).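 Also: compound given together with 17beta-estradiol as the ER stimulus; nearly all actives have a fitted effect of over 45% in size.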 Also: potency is read from the fitted curve at half-maximal effect.
A further experiment concerns the target Aromatase (Homo sapiens) (UniProt P11511). The experiment is described as follows: qHTS assay to identify aromatase inhibitors (AID 743083). Also: nearly all actives have a fitted effect of over 55% in size. Also: potency is read from the fitted curve at half-maximal effect.
Experiment [9] is described as follows: qHTS assay to identify aromatase inhibitors - cell viability counter screen (AID 743084).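 Also: cells stimulated with testosterone during compound exposure; nearly all actives have a fitted effect of over 55% in size.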 Also: potency is read from the fitted curve at half-maximal effect.
% is scaled to controls: 0 for no effect and ±100 for the full control effect.

Aromatase (Homo sapiens), sequence (P11511 whole entry, looked up): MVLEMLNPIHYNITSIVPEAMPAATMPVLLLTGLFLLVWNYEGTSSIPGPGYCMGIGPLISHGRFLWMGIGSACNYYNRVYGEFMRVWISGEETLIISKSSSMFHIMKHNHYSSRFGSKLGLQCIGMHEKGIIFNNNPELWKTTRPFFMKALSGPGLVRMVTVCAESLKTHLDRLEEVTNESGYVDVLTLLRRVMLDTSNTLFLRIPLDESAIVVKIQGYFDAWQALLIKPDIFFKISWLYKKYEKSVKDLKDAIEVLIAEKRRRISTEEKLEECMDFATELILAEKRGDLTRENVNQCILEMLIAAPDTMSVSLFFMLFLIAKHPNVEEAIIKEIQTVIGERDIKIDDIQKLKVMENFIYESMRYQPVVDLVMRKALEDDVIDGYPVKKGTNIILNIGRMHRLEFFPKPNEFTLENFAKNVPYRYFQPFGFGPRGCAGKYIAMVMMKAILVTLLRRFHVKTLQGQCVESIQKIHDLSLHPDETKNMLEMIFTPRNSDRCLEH

Regarding `CCC(=O)Oc1ccc(/C(CC)=C(\CC)c2ccc(OC(=O)CC)cc2)cc1`, the Potency in experiment [1] is 30.6 µM (active); in [3], 54.9 µM [inconclusive] (active); in experiment [5] it was 0.0014 µM [inconclusive] (active); in [7] it was 61.1 µM (active). For the same molecule, the molecule was called inactive in [2]. The Potency entry (in [4]; in [8]; with Aromatase (Homo sapiens); in experiment [9]) was “inactive” each time. Besides, the activation in experiment [6] was 77.1% (active).
As for `CC1(C)O[C@@H]2C[C@H]3[C@@H]4CCC5=CC(=O)C=C[C@]5(C)[C@H]4[C@@H](O)C[C@]3(C)[C@]2(C(=O)CO)O1`, the Potency result (in [1]; in experiment [3]; in experiment [4]; in experiment [5]; in experiment [8]; with Aromatase (Homo sapiens)) was “inactive” each time. The Potency entry in experiment [9] is “inactive”. The molecule was classed as inactive in experiment [2]. Also, the Potency in experiment [6] was 0.596 µM (active).
On to `CCN(CC)CCNC(=O)c1ccc(NC(C)=O)cc1`, for which the Potency result in experiment [1], in experiment [3], in experiment [4], in experiment [5], in experiment [6] and in [8] was “inactive” throughout. Further, the Potency entry (in the experiment with Aromatase (Homo sapiens); in [9]) was “inactive” each time. In experiment [2], the result was inactive.
`CCCCCCCCCCCC[N+](C)(C)CCCS(=O)(=O)[O-]`: the Potency is 24.6 µM (active) in [1] and 49.6 µM (active) in [4]. In addition, in experiment [2], the molecule was classed as inactive. Moreover, the Potency result (in experiment [3]; in experiment [5]; in [6]; in experiment [8]; with Aromatase (Homo sapiens); in [9]) was “inactive” each time.
As to `O=C1NCCN1`, the Potency result in experiment [1], in experiment [3], in experiment [4], in experiment [5], in [6] and in experiment [7] was “inactive” each time. Moreover, the Potency result (in [8]; in the experiment with Aromatase (Homo sapiens); in experiment [9]) was “inactive” in each case. In addition, the molecule was classed as inactive in experiment [2].
For `CCC(C(=O)OCCOCCN(CC)CC)c1ccccc1` (stereo unspecified), the Potency entry in experiment [1], in [3], in experiment [4], in [5], in [6] and in [8] was “inactive” throughout. In addition, the Potency result (with Aromatase (Homo sapiens); in experiment [9]) was “inactive” each time. Moreover, the molecule was called inactive in experiment [2].
As to `C=CCCCCCCCCCCCCCCCC`, the values for the activity, negative = inhibition (in [1]; in [3]; with Aromatase (Homo sapiens)) were -26.3% [at 8.44 µM], 10.1% [at 6.71 µM] and 12.3% [at 8.47 µM], respectively. Besides, the activation in [2] is -0.275% [at 8.08 µM]; in experiment [5], -3.79% [at 6.71 µM]; in experiment [6] it was 4.88% [at 8.47 µM]. Besides, in experiment [4], the activity, negative = cytotoxicity was -5.03% [at 6.72 µM]. For the same molecule, the activity change, negative = inhibition in [7] was 2.27% [at 8.47 µM]. Moreover, the activity change, negative = cytotoxicity in [8] was 4.81% [at 8.47 µM]; in experiment [9] it was 17.8% [at 8.47 µM].
Consider `CC(C)OCC1CO1` (stereo unspecified), for which the Potency entry in experiment [1], in [3], in [4], in experiment [5], in experiment [6] and in experiment [8] was “inactive” throughout. Also, the Potency result (with Aromatase (Homo sapiens); in [9]) was “inactive” throughout. Further, in experiment [2], the molecule was called inactive.
`CC1=C(C=O)C(C)(C)CCC1`: the Potency result in experiment [1], in experiment [3], in experiment [4], in [5], in experiment [6] and in experiment [7] was “inactive” each time. The Potency result (in experiment [8]; with Aromatase (Homo sapiens); in experiment [9]) was “inactive” each time. For the same molecule, the call in [2] was inactive.
For the molecule `CC(C)CCCC(=O)O`, the Potency result in experiment [1], in [3], in experiment [4], in experiment [5], in experiment [6] and in [8] was “inactive” in each case. The Potency entry (in the experiment with Aromatase (Homo sapiens); in [9]) was “inactive” in each case. In addition, the outcome in experiment [2] was inactive.
Regarding `CN1C(=O)CC(C)(c2ccccc2)C1=O` (stereo unspecified), the Potency result in experiment [1], in experiment [3], in experiment [4], in experiment [5], in [6] and in experiment [7] was “inactive” throughout. Also, the Potency result (in [8]; in the experiment with Aromatase (Homo sapiens); in [9]) was “inactive” throughout. For the same molecule, the outcome in [2] was inactive.
Turning to `CO[Si](C)(OC)OC`, the Potency result in experiment [1], in experiment [3], in experiment [4], in [5], in [6] and in experiment [7] was “inactive” in each case. Besides, the Potency result (in [8]; with Aromatase (Homo sapiens); in [9]) was “inactive” in each case. In addition, the molecule was classed as inactive in experiment [2].
For `CO[C@H]1C=CO[C@@]2(C)Oc3c(C)c(O)c4c(O)c(c5c(c4c3C2=O)=NC2(CCN(CC(C)C)CC2)N=5)NC(=O)/C(C)=C\C=C/[C@H](C)[C@H](O)[C@@H](C)[C@@H](O)[C@@H](C)[C@H](OC(C)=O)[C@@H]1C`, the Potency is 29.8 µM (active) in [1]; 26.6 µM (active) and 53.3 µM (active) in [8]; 30 µM (active) in experiment [9]. Besides, the call in experiment [2] was inactive. Besides, the Potency entry (in [3]; in experiment [4]; in experiment [5]; in experiment [6]; in the experiment with Aromatase (Homo sapiens)) was “inactive” each time.
`O=S1OCCO1`: the Potency result in experiment [1], in experiment [3], in [4], in [5], in [6] and in experiment [7] was “inactive” in each case. The Potency entry (in experiment [8]; with Aromatase (Homo sapiens); in experiment [9]) was “inactive” each time. In experiment [2], the call was inactive.
`CC(N)CN` (stereo unspecified): the Potency result in experiment [1], in experiment [3], in [4], in experiment [5], in [6] and in experiment [7] was “inactive” in each case. The Potency entry (in experiment [8]; in the experiment with Aromatase (Homo sapiens); in experiment [9]) was “inactive” in each case. Further, the molecule was called inactive in experiment [2].
In the case of `CC(C)CCCCCCOC(=O)CCCCC(=O)OCCCCCCC(C)C`, the Potency result in experiment [1], in [3], in [4], in [5], in [6] and in experiment [7] was “inactive” throughout. Moreover, the Potency entry (in experiment [8]; with Aromatase (Homo sapiens); in [9]) was “inactive” in each case. In addition, in experiment [2], the molecule was classed as inactive.
For `CCC(C(=O)OCCN(CC)CC)c1ccccc1` (stereo unspecified), the Potency result in experiment [1], in experiment [3], in [4], in experiment [5], in experiment [6] and in experiment [7] was “inactive” throughout. Also, the Potency result (in experiment [8]; in the experiment with Aromatase (Homo sapiens); in experiment [9]) was “inactive” throughout. In addition, the call in experiment [2] was inactive.
In the case of `CC(C)(C)C(=O)C(Oc1ccc(Cl)cc1)n1ccnc1` (stereo unspecified), the Potency result in experiment [1], in [3], in experiment [4], in experiment [5], in experiment [6] and in experiment [7] was “inactive” each time. Besides, the Potency result in [8] and in [9] was “inactive” throughout. The result in experiment [2] was inactive. Further, in the experiment with Aromatase (Homo sapiens), the Potency was 11.9 µM (active).
Turning to `CCCCCCCCCOC(C)=O`, the Potency result in experiment [1], in [3], in [4], in experiment [5], in experiment [6] and in experiment [7] was “inactive” each time. Moreover, the Potency result (in experiment [8]; with Aromatase (Homo sapiens); in [9]) was “inactive” throughout. The result in [2] was inactive.
For the molecule `O=C(OCCOCCO)c1ccccc1Nc1cccc(C(F)(F)F)c1`, the Potency entry in experiment [1], in [3], in experiment [4], in experiment [5], in [6] and in [8] was “inactive” each time. Also, the Potency result (in the experiment with Aromatase (Homo sapiens); in [9]) was “inactive” in each case. For the same molecule, the result in experiment [2] was inactive.
As to `Cc1ccnc2ccccc12`, the Potency result in experiment [1], in [3], in [4], in [5], in [6] and in [7] was “inactive” in each case. Also, the Potency entry (in [8]; in the experiment with Aromatase (Homo sapiens); in experiment [9]) was “inactive” in each case. For the same molecule, in experiment [2], the molecule was classed as inactive.
Consider `COCC(O)CO` (stereo unspecified), for which the Potency result in [1], in [3], in experiment [4], in [5], in experiment [6] and in experiment [8] was “inactive” each time. Also, the Potency entry (with Aromatase (Homo sapiens); in [9]) was “inactive” throughout. Further, the result in experiment [2] was inactive.
